Measured values: PubChem BioAssay (NCATS)
Records with an inconclusive call do not appear. Values without a mark were called inactive. Active and inactive are the calls of the source. Calls follow the shape of the dose curve; as a rule, active = well fitted activation curve with a large enough effect; inconclusive = small, poorly fitted or top-dose-only effect; inactive = flat fitted curve, though single readings scatter.

assay: Cellular Toxicity (caspase-3) Hek293 (AID 664); settings: HEK293 caspase-3 activation, DMSO = 0%, 100 µM tamoxifen = 100%; at 92.2 µM (top of the series);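 also: cells exposed to compound for 16 h at 37 °C before readout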
From the text: NIH Chemical Genomics Center [NCGC]
NIH Molecular Libraries Screening Centers Network [MLSCN]
National Institutes of Environmental Health Sciences [NIEHS]
National Toxicology Program [NTP]
We have developed a 1536-well cell-based assay for quantitative high throughput screening (qHTS) against a number of cell lines to determine in vitro caspase 3/7 of small molecules. This particular assay uses the Hek 293 cell line which is derived from human embryonic kidney cells.
NCGC Assay Protocol Summary:
The Caspase-Glo 3/7 assay (Promega) is a homogeneous method to measure caspase-3 and caspase-7 activities in cultured cells. The quantitation of caspase 3/7 activity is based on the cleavage of a peptide-aminoluciferin substrate. After caspase cleaves the substrate the free aminoluciferin is liberated and serves as the substrate of luciferase, which generates the light. The luminescent signal is proportional to amount of caspase 3/7 activity present.
Using the Caspase-Glo 3/7 assay, the amount of caspase 3/7 activity was measured in the Hek 293 cell line with complete culture medium following compound treatment for 16 hours. The assay was performed in opaque white 1536-well plates. In the screen, tamoxifen and doxorubicin were used as positive controls. Library compounds were measured for their ability to cause the activation of caspase 3/7 in the cell line, as reflected by an increase in luminescence signal, in a concentration-dependent manner. Data were normalized to the controls for basal activity (DMSO only) and 100% stimulation (100 uM tamoxifen). AC50 values were determined from concentration-response data modeled with the standard Hill equation.
qHTS protocol for caspase 3/7 assay in Hek 293 cells
[Step] [Parameter] [Value] [Description]
2. Time; 5 hr; 37 °C incubation
4. Controls; 23 nL; Tamoxifen 0.23 uM to 100 uM & Doxorubicin 7.0 pM to 100 uM
5. Time; 16 hr; 37 °C incubation
6. Reagent; 5 uL; Caspase-Glo 3/7 reagent
7. Time; 20 min; Room Temperature
8. Detection; Luminescence; Viewlux plate reader
Keywords: caspase 3/7, apoptosis, Hek 293 cell line, luminescence, NTPHTS, NTPHTS_NCGC, NIEHS, EPA, DSSTox, MLSMR, MLSCN, NIH Roadmap, qHTS, NCGC

Compared with Nc1ccc(N=Nc2ccccc2)c(N)c1, O=[N+]([O-])c1ccccc1Nc1ccccc1 is higher in caspase-3 activation: -11.8% for the first, -0.0405% for the second.

Going from O=c1[nH]ncc2ccccc12 to c1ccc2ncccc2c1, the caspase-3 activation rises from -1.83% to -0.104%.

First: COc1ccc(C(=O)Nc2ccccc2)cc1[N+](=O)[O-]
Second: CC(=O)OC(C(=O)c1ccccc1)c1ccccc1 (stereo not given)
The caspase-3 activation of the first is lower: -1.89% for the first, -0.138% for the second.

First: C/C=C/C=C/C=O
Second: CC(/C=C/C=C(C)/C=C/C(=O)O)=C\C=C\C=C(C)\C=C\C=C(C)\C=C\C(=O)O
The caspase-3 activation of the first is higher: 29% for the first, -7.2% for the second.

Going from NC(=O)Nc1nc2ccccc2[nH]1 to Clc1nc2ccccc2nc1Cl, the caspase-3 activation rises from -0.34% to 15.8%.

Compared with Cc1cc(=O)oc2cc(O)cc(O)c12, Oc1ccc(O)c2c(O)cccc12 is higher in caspase-3 activation: -0.488% for the first, 18% for the second.

Going from O=C1OC(=O)c2ccccc21 to O=C1c2ccccc2C(=O)C1(O)O, the caspase-3 activation falls from 1.71% to 0.893%.

First: O=[N+]([O-])c1cc(N(CCO)CCO)ccc1NCCO
Second: Cc1ccc(N)cc1[N+](=O)[O-]
The caspase-3 activation of the first is lower: -3.81% for the first, -1.57% for the second.

Compared with c1cc2c3c(c1)ccc1cccc(c13)C2, c1ccc(CSCc2ccccc2)cc1 is higher in caspase-3 activation: -1.87% for the first, 0.61% for the second.

Going from CCCCNCC to CCNC(=S)NCC, the caspase-3 activation falls from -0.76% to -2.38%.

First: CC(=O)OC1CC(C)OC(C)O1 (stereo not given)
Second: C=C(C#N)C(=O)OCC
The caspase-3 activation of the first is higher: 2.93% for the first, -3.19% for the second.

Going from Nc1cc(C(=O)O)c(O)c(S(=O)(=O)O)c1 to O=CC(=O)c1ccccc1, the caspase-3 activation rises from 0.407% to 3.78%.

Going from S=C(NC1CCCCC1)NC1CCCCC1 to Cc1ccccc1OCC1CO1 (stereo not given), the caspase-3 activation falls from 3.5% to 0.226%.

First: CCOc1ccc2nc(N)sc2c1
Second: CCCCCCCCOc1ccc(C(=O)O)cc1
The caspase-3 activation of the first is higher: 2.81% for the first, -2.79% for the second.

Compared with c1ccncc1, c1c[nH]cn1 is lower in caspase-3 activation: -0.0676% for the first, -0.608% for the second.

Compared with CCCCCCCCC1CO1 (stereo not given), CCCCC(CC)COCCCN (stereo not given) is lower in caspase-3 activation: 0.315% for the first, -1.34% for the second.

Going from C=CC1CO1 (stereo not given) to C=CC(=O)CC, the caspase-3 activation rises from -0.428% to 0.103%.

First: OCC(CBr)(CBr)CBr
Second: CCCCCCc1ccc(-c2ccc(C#N)cc2)cc1
The caspase-3 activation of the first is higher: 0.713% for the first, 0.233% for the second.

Compared with O=C=Nc1ccc(Cl)c(Cl)c1, CCCCC(CC)COP(=O)(OCC(CC)CCCC)OCC(CC)CCCC (stereo not given) is lower in caspase-3 activation: 9.15% for the first, 2.89% for the second.

CC(C)S showed a caspase-3 activation of 0.604%.

For C=C1CC[C@H](O)C/C1=C/C=C1\CCC[C@]2(C)[C@@H]([C@H](C)CCCC(C)C)CC[C@@H]12, the caspase-3 activation was 173% (active).
